The list shows a part of the results. The source made the active and inactive calls.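 Rule for the calls: active = compounds that raise the fluorescence signal in this interference counterscreen, with EC50 at or below 10 µM; inactive = the rest.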
Assay: optical artefact potency, substrate without enzyme – biochemical, fluorescence intensity, triplicate, artefact control for kallikrein-7 zymogen activator project, dose response (AID 720493);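 note: intact quenched peptide substrate alone read at 355 nm excitation and 520 nm emission; signal is fluorescence gain from T0 to T4 after four hours at room temperature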
Conditions: EDANS-DABCYL peptide fluorescence interference, no enzyme

EC50, inactive:
COc1c(N2CCN(C(=S)Nc3ccccc3F)C(C)C2)c(F)cc2c(=O)c(C(=O)O)cn(C3CC3)c12 (stereo not drawn) > 69.5 µM, CN(C(=O)c1cc2c(=O)n3ccccc3nc2s1)C1CCCCC1 > 69.5 µM, COc1cccc2sc3cc(NCC[C@@H]4CCCN4C)ccc3c(=O)c12 > 69.5 µM, O=C(Oc1c(-c2ccco2)oc2ccccc2c1=O)c1cccnc1 21.2 µM, Cc1cccc(C)c1NC(=O)C(c1ccccc1)N1CC(=O)Nc2ccccc21 (stereo not drawn) > 69.5 µM, O=c1c(-c2ccccc2)coc2c(CN3CCOCC3)c(O)ccc12 > 69.5 µM, O=C(OC1CCOC1=O)c1ccc(-c2nc3ccccc3s2)s1 (stereo not drawn) > 69.5 µM, COC(=O)C1=NN(c2ccccc2)C2C(=O)N(c3ccccc3OC)C(=O)C12 (stereo not drawn) > 69.5 µM
